{"source": "the supplement of paper PMC10338343", "note": "± gives the standard deviation. The full ranking holds about 6,200 sequences; the median of “pre-steady-state target cleavage rate” is about 0.29, and the highest 2% start at about 2. Only a selection was taken, and the highest values are over-represented in it overall.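 Note: 1 nM active piRISC with 0.1 nM target library at 33 °C single turnover.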"}
{"test_system": "MIWI (PIWIL1) piRISC loaded with piRNA #1 (30 nt)", "experiment": "pre-steady-state target cleavage rate (min^-1); MIWI and MILI are mouse PIWI proteins and EfPiwi is from a freshwater sponge; tags in brackets are library labels; higher = faster piRNA-guided slicing of the target", "conditions": "guide: piRNA #1 5'p-UGAGGUAGUAGGUUGUAUAGUAUCCAGAGG; auxiliary factor: 500 nM mouse GTSF1", "summary_of_the_method": "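Three pooled Cleave-'n-Seq trials supplied the data, with k3 capped at 0.0001 min^-1. In each, […] transcribed, DNA-blocked target RNA library and 1 nM active affinity-purified piRISC with one synthetic guide reacted in HEPES–potassium acetate buffer at 33 °C for 0–8 or 0–960 min, with or without 500 nM GTSF1 partner protein. Uncleaved targets were sequenced and normalised to depth and to weakly complementary targets. A burst-and-steady-state fit provided the pre-steady-state cleavage rate.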"}
{"sequence": "GGAGACCAUACUAUACAACCUACCUACCUCA", "pre-steady-state target cleavage rate": "1.06 ± 0.066"}
{"sequence": "GGAGAGGAUACUAUGCAACCUACUACCUCA", "pre-steady-state target cleavage rate": "1.62 ± 0.095"}
{"sequence": "GGAGACCUAACUUACAACCUACUACCUCA", "pre-steady-state target cleavage rate": "0.00932 ± 0.008"}
{"sequence": "GGAGACCUAACUAUACAACCUAGUUCCUCA", "pre-steady-state target cleavage rate": "0.0155 ± 0.0059"}
{"sequence": "GGAGACCAUAACUAUACAACCUACUACCUCA", "pre-steady-state target cleavage rate": "1.24 ± 0.089"}
{"sequence": "GCUCUCGAUACUAAACAACCUACUACCUCA", "pre-steady-state target cleavage rate": "1.81 ± 0.12"}
{"sequence": "GGUCUGGAUACUAUCCAACCUACUACCUCA", "pre-steady-state target cleavage rate": "1.96 ± 0.14"}
{"sequence": "GGAGUGCAUAGUAUACAACCUACUACCUCA", "pre-steady-state target cleavage rate": "0.659 ± 0.04"}
{"sequence": "GGAGACCAUACUAUACAACCUACUACCUACA", "pre-steady-state target cleavage rate": "1.77 ± 0.18"}
{"sequence": "GGAGACGAUACUUUACAACCUACUAGCUCA", "pre-steady-state target cleavage rate": "0.142 ± 0.027"}
{"sequence": "CCUCUGGAUACUAUUCAACCUACUACCACA", "pre-steady-state target cleavage rate": "2.19 ± 0.18"}
{"sequence": "GGACUGGAUACUAUACAACCUAUUACCUCA", "pre-steady-state target cleavage rate": "0.86 ± 0.075"}
{"sequence": "GCUCUGGAUACUAUACCAACCUACUACCUCA", "pre-steady-state target cleavage rate": "0.392 ± 0.075"}
{"sequence": "GGAGACCUAUCUAAACAACCUACAACCUCA", "pre-steady-state target cleavage rate": "0.00335 ± 0.0022"}
{"sequence": "GCUCUGGAUACUAUACAACCUACUACUCA", "pre-steady-state target cleavage rate": "1.64 ± 0.14"}
{"sequence": "GGAGACCUAUGAAUACUAGCUACUACCUCA", "pre-steady-state target cleavage rate": "< 0.0001"}
{"sequence": "GGACUGCGAUACUAUACAACCUACUACCUCA", "pre-steady-state target cleavage rate": "1.79 ± 0.13"}
{"sequence": "GGUCUGGAUACUAUACAACCUACUUACCUCA", "pre-steady-state target cleavage rate": "1.23 ± 0.084"}
{"sequence": "GGUCCGGAUACUAUACAACCUACUACCUCA", "pre-steady-state target cleavage rate": "1.76 ± 0.11"}
{"sequence": "ACUCUGGAUACUAUACAACCUACUACCUCA", "pre-steady-state target cleavage rate": "2.19 ± 0.13"}
{"sequence": "GGAGACGAUACUAUACAACCUACUACCUUA", "pre-steady-state target cleavage rate": "1.35 ± 0.09"}
{"sequence": "GCUCUGGAUAAUAUACAACCUACUACCUCA", "pre-steady-state target cleavage rate": "2.07 ± 0.13"}
{"sequence": "GGUCUCGAUACUUUACAACCUACUACCUCA", "pre-steady-state target cleavage rate": "1.54 ± 0.093"}
{"sequence": "GGAGACCUUAGUAUACUACCUACUACCUCA", "pre-steady-state target cleavage rate": "0.0222 ± 0.0051"}
{"sequence": "GGAGACCUAACUAUACAACCUUCUACCACA", "pre-steady-state target cleavage rate": "0.194 ± 0.026"}
{"sequence": "GCUCUGGAUAGUAUUCAACCUACUACCUCA", "pre-steady-state target cleavage rate": "0.849 ± 0.044"}
{"sequence": "GCUCUAGGAUACUAUACAACCUACUACCUCA", "pre-steady-state target cleavage rate": "1.85 ± 0.095"}
{"sequence": "CCUCUGGUUUCUAUACAACCUACUACCUCA", "pre-steady-state target cleavage rate": "2.25 ± 0.15"}
{"sequence": "GGAGUGGAUAUUAUACAACCUACUACCUCA", "pre-steady-state target cleavage rate": "1.48 ± 0.072"}
{"sequence": "CCUCUAGAUACUAUACAACCUACUACCUCA", "pre-steady-state target cleavage rate": "2.2 ± 0.13"}
{"sequence": "GCUCUGGAUACGAUACAACCUACUACCUCA", "pre-steady-state target cleavage rate": "1.7 ± 0.086"}
{"sequence": "GGUCUCGAUACAAUACAACCUACUACCUCA", "pre-steady-state target cleavage rate": "1.77 ± 0.12"}
{"sequence": "CCUCGUGGAUACUAUACAACCUACUACCUCA", "pre-steady-state target cleavage rate": "2.17 ± 0.16"}
{"sequence": "GGAGACCAUACUAAACAACCUACUACCUGA", "pre-steady-state target cleavage rate": "0.604 ± 0.08"}
{"sequence": "GCUCUGGAUACUAUACAACCUACUACCUCCA", "pre-steady-state target cleavage rate": "2.15 ± 0.14"}
{"sequence": "CCUCAGGAUACUAUACAACCUACUACCACA", "pre-steady-state target cleavage rate": "2.43 ± 0.17"}
{"sequence": "GGAGAGGAUACUAUACAUCCUACUUCCUCA", "pre-steady-state target cleavage rate": "0.0568 ± 0.0099"}
{"sequence": "CCUUGGAUACUAUACAACCUACUACCUCA", "pre-steady-state target cleavage rate": "2.26 ± 0.14"}
{"sequence": "GGAGACCUAUGUAUAGAACCUUCUACCUCA", "pre-steady-state target cleavage rate": "0.0033 ± 0.0012"}
{"sequence": "GGAGACGAUACUAUUCAUCCUACUACCUCA", "pre-steady-state target cleavage rate": "1.09 ± 0.061"}
{"sequence": "GGAGUGAGAUACUAUACAACCUACUACCUCA", "pre-steady-state target cleavage rate": "1.77 ± 0.094"}
{"sequence": "CCUCUGGAUACUAUACAACCUACUACACUCA", "pre-steady-state target cleavage rate": "0.874 ± 0.073"}
{"sequence": "GGAGAGGAAACUAUACAACGUACUACCUCA", "pre-steady-state target cleavage rate": "0.27 ± 0.037"}
{"sequence": "GCUCUGGUUACUAUACAACCUACAACCUCA", "pre-steady-state target cleavage rate": "1.33 ± 0.079"}
{"sequence": "CCUCUGGAUACUAUUACAACCUACUACCUCA", "pre-steady-state target cleavage rate": "1.82 ± 0.12"}
{"sequence": "GCUCAGGAAACUAUACAACCUACUACCUCA", "pre-steady-state target cleavage rate": "1.78 ± 0.1"}
{"sequence": "GGAGAGAUACUAUACAACCUACUACCUCA", "pre-steady-state target cleavage rate": "1.89 ± 0.11"}
{"sequence": "CCUCUCGAUACUAUACAACCUUCUACCUCA", "pre-steady-state target cleavage rate": "0.676 ± 0.035"}
{"sequence": "GGUCAGCAUACUAUACAACCUACUACCUCA", "pre-steady-state target cleavage rate": "1.81 ± 0.096"}
{"sequence": "CCUUCUGGAUACUAUACAACCUACUACCUCA", "pre-steady-state target cleavage rate": "2.22 ± 0.12"}
{"sequence": "CCUCUGCUUACUAUACAACCUACUACCUCA", "pre-steady-state target cleavage rate": "2.19 ± 0.15"}
{"sequence": "GCUCUGGAUACUAUACAACCUAAUACCUCA", "pre-steady-state target cleavage rate": "1.55 ± 0.12"}
{"sequence": "GGACUGGAUAACUAUACAACCUACUACCUCA", "pre-steady-state target cleavage rate": "1.11 ± 0.087"}
{"sequence": "GGUCUUGAUACUAUACAACCUACUACCUCA", "pre-steady-state target cleavage rate": "1.87 ± 0.11"}
{"sequence": "GCUCUGGAUACUAUUCAACCUACUACCACA", "pre-steady-state target cleavage rate": "1.9 ± 0.16"}
{"sequence": "GGAGAGGUUACUAAACAACCUACUACCUCA", "pre-steady-state target cleavage rate": "1.21 ± 0.08"}
{"sequence": "GGACUGGAUACAUAACAACCUACUACCUCA", "pre-steady-state target cleavage rate": "0.634 ± 0.11"}
{"sequence": "GCUCUGGAUACUAUACAACCUACUACUCUCA", "pre-steady-state target cleavage rate": "2.07 ± 0.12"}
{"sequence": "GGAGACGAUACAAUACAACCUACUUCCUCA", "pre-steady-state target cleavage rate": "0.408 ± 0.056"}
{"sequence": "GGUCUGGAAACUAUACAACCUAGUACCUCA", "pre-steady-state target cleavage rate": "0.484 ± 0.077"}
{"sequence": "GCUCUGGCAUACUAUACAACCUACUACCUCA", "pre-steady-state target cleavage rate": "2.17 ± 0.12"}
{"sequence": "GGAGACGAUUCUAUACAACCUACUACGUCA", "pre-steady-state target cleavage rate": "0.92 ± 0.069"}
{"sequence": "CCUCUGGAUACUAUACAACCUACUACUCUCA", "pre-steady-state target cleavage rate": "2.32 ± 0.16"}
{"sequence": "GGACUGGAAACUAUAGAACCUACUACCUCA", "pre-steady-state target cleavage rate": "1.13 ± 0.08"}
{"sequence": "GCUCUGGUUUCUAUACAACCUACUACCUCA", "pre-steady-state target cleavage rate": "2 ± 0.12"}
{"sequence": "GCUCUGGAAUACUAUACAACCUACUACCUCA", "pre-steady-state target cleavage rate": "1.92 ± 0.1"}
{"sequence": "CCUCUGGAUAUUAUACAACCUACUACCUCA", "pre-steady-state target cleavage rate": "2.15 ± 0.12"}
{"sequence": "CCUCUGGAUACUAAACAACCUACUACGUCA", "pre-steady-state target cleavage rate": "1.49 ± 0.087"}
{"sequence": "GGUCUGGUACUAUACAACCUACUACCUCA", "pre-steady-state target cleavage rate": "1.73 ± 0.11"}
{"sequence": "GCUCUGGAAACUAUACAACCUACUACCACA", "pre-steady-state target cleavage rate": "1.42 ± 0.15"}
{"sequence": "GGAGUGGAUACUAUACUACCUACAACCUCA", "pre-steady-state target cleavage rate": "0.428 ± 0.052"}
{"sequence": "GCUCUGGAUACUAUACAACGUACUUCCUCA", "pre-steady-state target cleavage rate": "0.486 ± 0.045"}
{"sequence": "GCUCUCGAUACUAUACAACCUACAACCUCA", "pre-steady-state target cleavage rate": "1.01 ± 0.078"}
{"sequence": "CCUCUGCGAUACUAUACAACCUACUACCUCA", "pre-steady-state target cleavage rate": "2.19 ± 0.12"}
